Hit rate of the full screen: of about 1,300 compounds, about 140 (11%) were called active. How the calls were made is not given here. Only a sample is shown. Potency and affinity values are given separately.
Biological target: Prostaglandin E2 receptor EP2 subtype (Homo sapiens) (UniProt P43116)
Assay: EP2 receptor modulators, dose response, cell-based, human EP2, PGE2 EC50 shift (AID 1421)
Details: EP2-expressing cells, PGE2 EC50 shift by compound; at 20 µM

Sequence of Prostaglandin E2 receptor EP2 subtype (Homo sapiens) (P43116 whole entry, looked up): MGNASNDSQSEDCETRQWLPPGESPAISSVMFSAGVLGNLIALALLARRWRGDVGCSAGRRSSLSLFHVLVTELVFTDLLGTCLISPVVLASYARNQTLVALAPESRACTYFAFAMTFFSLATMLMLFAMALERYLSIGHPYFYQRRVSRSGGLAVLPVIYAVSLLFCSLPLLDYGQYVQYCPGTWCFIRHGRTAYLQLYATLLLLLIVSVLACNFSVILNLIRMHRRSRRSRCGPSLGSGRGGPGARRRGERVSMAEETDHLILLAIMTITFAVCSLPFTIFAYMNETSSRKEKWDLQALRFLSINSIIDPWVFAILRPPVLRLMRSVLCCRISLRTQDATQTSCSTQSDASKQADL

PGE2 EC50 with compound, inactive:
Cc1onc(-c2ccccc2Cl)c1-c1nc(-c2ccncc2)no1 0.49 nM
CCOc1ccccc1NC(=O)c1ccccc1-c1nc(-c2ccccc2)no1 0.4 nM
Cc1nn2c(N3CCN(C(=O)c4ccco4)CC3)cc(C(C)(C)C)nc2c1-c1ccccc1 1.08 nM
Cc1ccc(NCc2n[nH]c(=S)n2Cc2ccccc2)cc1Cl 0.64 nM
O=C(O)/C=C/c1ccccc1Oc1ccc(Cl)cc1Cl 1.45 nM
COc1cc2c(cc1OC)-c1cc(Nc3ccc4c(c3)OCCO4)nc(=O)n1CC2 0.72 nM
COc1ccc(OC)c(/C=C/C(=O)N2CCCc3ccccc32)c1 0.28 nM
C=C(C)Cn1c(C)cc(C)c(S(=O)(=O)c2ccc(C)cc2)c1=O 0.32 nM
COC(=O)c1c(NC(=O)CSc2nnc(-c3ccco3)n2Cc2ccccc2)sc(C)c1C 0.82 nM
CCc1cc2cc3c(cc2nc1SCC(=O)OC(C)C)OCO3 0.14 nM
O=c1[nH]c2ccc(Cl)cc2c(-c2ccccc2)c1N1CCN(c2ccccn2)CC1 0.62 nM
CCOC(=O)C1CCN(c2c(C(=O)c3ccccc3)cnc3ccc(CC)cc23)CC1 0.81 nM
CCOC(=O)C1CCN(c2c(C(=O)c3ccccc3)cnc3ccc(Cl)cc23)CC1 0.39 nM
O=c1[nH]c2ccc(Br)cc2c(-c2ccccc2)c1N1CCOCC1 0.39 nM
O=C(Nc1cccc2cccnc12)c1ccc(Br)o1 0.36 nM
CCOP(=O)(OCC)c1nc(/C=C/c2ccccc2)oc1NCc1ccccc1 0.52 nM
CC1CCCN(C(=O)CSc2cnc3ccccc3n2)C1 (stereo not given) 1.42 nM
CCOC(=O)c1c(N)sc2c1CCC(CC)C2 (stereo not given) 0.46 nM
COCC(=O)Nc1sc2c(c1C(=O)OC)CCC(C)C2 (stereo not given) 0.38 nM
CCn1nnnc1SCC(=O)Nc1cccc(C)n1 1.23 nM
COc1cccc(C2=NN(C(=O)c3cccs3)C(O)(C(F)(F)F)C2)c1 (stereo not given) 0.25 nM
CN(C)c1nccc(N(Cc2ccccc2)Cc2ccccc2)c1C#N 0.29 nM
S=C(Nc1ccccc1Cl)N(Cc1ccccc1)Cc1ccccn1 0.41 nM
Cc1ccc(C(C)C)c(OCCn2c(=O)oc3ccccc32)c1 0.33 nM
CC(C)(C)C1CCc2onc(C(=O)Nc3cccnc3)c2C1 (stereo not given) 0.4 nM
c1ccc(C2Nc3ccccc3Oc3ccccc32)cc1 (stereo not given) 0.21 nM
O=C(NCCC1=CCCCC1)c1cccc2c1C(=O)N(C1CCCCC1)C2 1.89 nM
Cc1ccc2c(c1)N(S(=O)(=O)c1ccc(F)cc1)C(C(C)(C)C)CO2 (stereo not given) 0.45 nM
Cc1ccc(S(=O)(=O)N2c3ccccc3OCC2C(C)(C)C)cc1 (stereo not given) 0.14 nM
CCC(=O)N(CC)c1nc(-c2cc(OC)ccc2OC)cs1 0.24 nM
CCCOP(=O)(OCCC)c1nc(-c2ccccc2)oc1NCc1ccccc1 0.15 nM
CCOc1ccc(OCC)c(NC(=O)CN2CCN(c3cccc(C)c3)CC2)c1 0.86 nM
O=C(O)c1cc(C(=O)O)cc(N2C(=O)c3ccccc3C2=O)c1 0.39 nM
O=c1c2ccccc2c(-c2ccccc2)nn1Cc1c(Cl)cccc1Cl 0.41 nM
O=C1CCCc2ccccc2N1Cc1c(Cl)cccc1Cl 0.64 nM
CN(Cc1cccs1)c1nc(-c2cccnc2)nc2ccccc12 0.64 nM
CC(C)CCn1c(Oc2ccc(Cl)cc2)nc2c1c(=O)n(C)c(=O)n2C 0.31 nM
CC(C)CCn1c(O)c(N=NC(=O)c2ccco2)c2ccccc21 0.33 nM
O=c1c2ccccc2c2ccccc2c(=O)n1Cc1ccco1 0.45 nM
CCCCn1c(C)cc(C)c(S(=O)(=O)c2ccccc2C)c1=O 0.31 nM
CCCN(CCC)C(C)C(=O)NCC1(c2ccccc2)CCCC1 (stereo not given) 0.23 nM
CCSc1nc2ccccc2n1Cc1ccccc1F 0.31 nM
CC1CCN(C(C)C(=O)Nc2ccccc2-c2ccccc2)CC1 (stereo not given) 0.26 nM
Cc1ccc(S(=O)(=O)NCC(=O)OCN2C(=O)c3ccccc3C2=O)cc1 2.7 nM
Cc1ccc(S(=O)(=O)c2ccc(Oc3cccc(C)c3)cc2)cc1 0.66 nM
COc1ccc(OCC(=O)NC(=S)Nc2ccc3c4c(cccc24)CC3)cc1 11.2 nM
COc1ccc(-c2cc(C(F)(F)F)n3nc(C(=O)N(C)Cc4ccccc4)cc3n2)cc1OC 0.42 nM
CN(C)c1nc(N2CCOCC2)nc(N(c2ccccc2)c2ccccc2)n1 0.59 nM
Cc1cnn(-c2nc(-c3ccccc3)cc(-c3ccccc3)n2)c1 0.56 nM
COc1ccc(-c2cc(C(F)(F)F)nc(NC3CCCC3)n2)cc1OC 0.54 nM
c1ccc(Nc2nc(N3CCNCC3)nc(N3CCOCC3)n2)cc1 0.98 nM
COc1ccc(C2=Nn3c(nnc3-c3ccccc3)SC2)cc1OC 0.88 nM
CC(=O)c1sc2nc(-c3ccc(C)cc3)c3c(c2c1N)CCCC3 0.52 nM
O=C(/C(=C/O)N=Nc1ccccc1)c1cccs1 2.24 nM
COCCOC(=O)c1c(C)oc2ccc(OCc3ccccc3)cc12 0.53 nM
c1ccc(Oc2nc3ccccc3n3cccc23)cc1 0.38 nM
Cc1cc(C)c2c(n1)sc1c(=O)n(Cc3ccccc3Cl)nnc12 0.29 nM
O=C1c2ccccc2OC2(C=Cc3ccccc3O2)N1Cc1ccccc1 (stereo not given) 0.27 nM
Clc1ccc(-c2nn3c(-c4ccccc4)nnc3s2)cc1 1.36 nM
CCCCOC(=O)Sc1nc2ccccc2o1 2.08 nM
COc1ccc(C(=O)NCCCN2CCOCC2)cc1OC 0.55 nM
COc1ccc(-c2cc(C(F)(F)F)nc(NCc3ccco3)n2)cc1OC 0.48 nM
CC(=O)Oc1c2c(c3c(c1CC=C(C)C)O[C@]14C(=C[C@@H]5CC1C(C)(C)OC4(C/C=C(\C)C(=O)O)C5=O)C3=O)OC(C)(CCC=C(C)C)C=C2 (stereo not given in full) 7.31 nM
O=c1cc2c(nn1Cc1c(Cl)cccc1Cl)-c1ccccc1CC2 0.74 nM
O=c1cc(N2CCCCC2)c(-c2ccccc2)nn1Cc1c(Cl)cccc1Cl 1.07 nM
Cc1ccc(Oc2nc(-c3ccccc3)ncc2S(C)(=O)=O)cc1 0.58 nM
O=C(O)c1ccc(CNCc2cccc(Cl)c2Cl)cc1 1.05 nM
CCOC(=O)C1=CN(CC2CCCO2)C=C(C(=O)OCC)C1c1ccccc1C(F)(F)F (stereo not given) 0.31 nM
C=CCC1(C)C(=O)N(c2ccccc2)c2ccccc21 (stereo not given) 0.38 nM
Brc1cccc(-c2nnc(SCc3ccon3)n2-c2ccccc2)c1 0.48 nM
COc1ccc(Oc2cc(C(F)(F)F)nc(N(C)C)n2)cc1 0.6 nM
Cc1cc(C)n(-c2nc(C)nc3c2cnn3-c2ccccc2)n1 0.41 nM
COC(=O)c1ccc(-c2ccco2)n1Cc1cccc(C)c1 0.17 nM
Cc1nn(Cc2c(Cl)cccc2Cl)c(C)c1C(=O)NCc1ccc(C)n1C 0.76 nM
O=C(CSc1nc2cc(Cl)ccc2s1)N1CCCc2ccccc21 0.24 nM
C/C(=N\N=C(c1ccccc1)c1ccccc1)c1ccco1 0.47 nM
CCOc1ccccc1NC(=O)c1c(Br)cnn1C 0.79 nM
CCOC(=O)c1ccccc1NC1c2ccccc2C(=O)N1c1cc(C)ccn1 (stereo not given) 0.34 nM
CCOc1ccccc1Cn1c(=O)oc2ccc(C)cc21 0.36 nM
O=C(CSc1ncnc2c1oc1ccccc12)Nc1cccc(F)c1 2.94 nM
COc1cccc(/C=N/c2oc(-c3ccccc3)cc2C#N)c1O 8.67 nM
COc1ccc(Nc2nc(-c3cc4cccc(OC)c4oc3=O)cs2)cc1 0.92 nM
O=C(CSc1nnc(COc2ccccc2)n1-c1ccccc1)c1ccccc1 0.74 nM
Cc1cc(C)cc(OC2CCCCC2NS(=O)(=O)c2ccccc2)c1 (stereo not given) 0.48 nM
C=CCOc1ccccc1CNc1ccccc1C 0.32 nM
COc1ccccc1C(=O)NC(=S)Nc1cc(C(=O)O)ccc1C 0.34 nM
Cc1cc(SCC(=O)NCCC2=CCCCC2)nc2ccccc12 0.21 nM
CCCc1cc(=O)n2[nH]c(NCc3cccs3)nc2n1 0.94 nM
N#CN=C1SCCS1 0.67 nM
C=CCSc1ncnc2sc(C)c(C)c12 0.85 nM
CSc1ncnc2sc(C)c(C)c12 0.56 nM
CC(C)c1ccc2c(c1)CCC1C(C)(C(N)=O)CCCC21C (stereo not given) 0.38 nM
Cn1c(/C=C/N(Cc2ccccc2)c2ccccc2)c([N+](=O)[O-])c(=O)n(C)c1=O 0.45 nM
CCN(CC)CCN1C(=O)c2cccc3cc(N)cc(c23)C1=O 0.76 nM
Brc1ccccc1Cn1c(-c2cscn2)nc2ccccc21 0.39 nM
